A selection: hits, their analogues and other compounds. The true share with any hit is near 3%.
Tau fibril FP = blocks human tau fibril formation measured by polarization. P10636. K18 P301L tau heparin fibrillization, Alexa594 FP, 6 h. Potency, µM (top dose mostly 57.7 µM), inactives show at the top dose activity, negative = inhibition, actives largely listed as inhibitors. hit rate 0.39% among 280,000. AID 1468; further: potency means the concentration at half of the fitted maximal effect; nearly all actives have a fitted effect of over 55% in size
Target sequence (P10636 561-689 P618L limits assumed): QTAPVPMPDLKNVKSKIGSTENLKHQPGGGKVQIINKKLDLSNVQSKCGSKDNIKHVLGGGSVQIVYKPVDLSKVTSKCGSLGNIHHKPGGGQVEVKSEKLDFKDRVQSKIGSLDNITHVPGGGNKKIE
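Read-out: fluorescence polarization of Alexa 594-labeled tau (0.24 uM), 555 nm excitation, 632 nm emission. Mixtures held 15 uM unlabeled K18 P301L, compound and 20 uM heparin, pH 7 acetate buffer, incubated 6 hr at 37 C.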
KDM4E inh = JMJD2E (human) inhibition | B2RXH2 | JMJD2E catalytic domain, FDH-coupled NADH fluorescence (FDH is formaldehyde dehydrogenase) | Potency, µM (titrated, usually from 57.1 µM), without a hit: at the top dose activity change, negative = inhibition, usual class: inhibitors | hit rate 1.6% among 230,000 | AID 2147; active means well fitted inhibition curve with a large enough effect, not every such curve was filed as active; inconclusive means small, poorly fitted or top-dose-only effect, or another doubt; inactive means no such curve, though single readings can be large or run the other way;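 further: potency means the concentration at half of the fitted maximal effect; 0% = wells with enzyme and -100% = buffer wells without enzyme; nearly all actives have a fitted effect of over 50% in size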
Target sequence (B2RXH2 1-337 limits assumed): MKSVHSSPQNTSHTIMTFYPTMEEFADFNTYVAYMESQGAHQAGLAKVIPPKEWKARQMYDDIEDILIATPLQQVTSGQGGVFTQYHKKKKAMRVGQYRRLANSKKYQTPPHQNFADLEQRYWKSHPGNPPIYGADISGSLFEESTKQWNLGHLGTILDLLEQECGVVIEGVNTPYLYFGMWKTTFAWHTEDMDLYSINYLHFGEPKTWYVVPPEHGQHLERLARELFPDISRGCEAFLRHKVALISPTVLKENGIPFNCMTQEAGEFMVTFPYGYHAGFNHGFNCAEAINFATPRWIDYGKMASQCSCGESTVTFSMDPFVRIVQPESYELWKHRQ
FBPA coupling cs = coupling enzyme interference in Giardia aldolase counter-screen | coupling enzyme system counterscreen, AmpLite Red fluorescence | activity change, negative = inhibition, % at 58.2 µM, hits read low | hit rate 0.67% among 290,000; in the data active means activity change below about -30%
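Activity here indicates interference with the coupling reaction, not aldolase inhibition. Compounds at 57.5 uM final met coupling enzymes for 10 min at RT; substrate and AmpLite Red detection followed, with a 525/598 nm fluorescence read after 20 min.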
Tau fluor cs = counter-screen for tau fibril formation inhibitors; tau K18 P301L Alexa594 fluorescence, heparin fibrillization; Potency, µM (titrated, usually from 57.7 µM), without a hit: at the top dose activity change, negative = decrease; hit rate 0.93% among 280,000; AID 1463; further: potency means the concentration at half of the fitted maximal effect; nearly all actives have a fitted effect of over 55% in size
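Human K18 P301L tau (15 uM unlabeled plus 0.24 uM Alexa 594-labeled, final) in 100 mM sodium acetate pH 7 was mixed with compound and 20 uM heparin and incubated 6 hr at 37 C.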
Tau ThT inhib = inhibitors of human tau fibril formation, thioflavin T binding; AID 1460; hit rate 2.1% among 270,000; recombinant tau K18 P301L (four-repeat tau fragment), heparin-induced fibrillization, ThT fluorescence; Potency, µM (highest dose often 57.4 µM), for the others: top-dose activity, negative = inhibition, most hits filed as inhibitors; further: potency means the concentration at half of the fitted maximal effect; nearly all actives have a fitted effect of over 55% in size
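Aggregation was driven by heparin (20 uM final) acting on recombinant tau […] bearing P301L in 100 mM sodium acetate pH 7; fibrils were detected with Thioflavin T.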
* marks the source's active call; other numbers are inactive results; [ ] = dose if it differs, or a comment. Unless noted, the call rests on the fitted dose curve; in most records, active means well fitted curve in the direction sought with a large enough effect; inconclusive means small, poorly fitted or top-dose-only effect, or another doubt; inactive means no such curve, though single readings can be large; an effect the other way counts as inactive or inconclusive. Unless noted, on the % scale 0 is the no-effect control and ±100 the full control effect.

How did COc1ccc(CCn2c(=O)c3cccnc3n(CC(=O)Nc3ccc(C)cc3C)c2=O)cc1OC do in these assays?
Tau fibril FP: -7%; Tau fluor cs: -5%; Tau ThT inhib: -10%

Results for Oc1ccc(/C=N/Nc2ccc3ccccc3c2)c(O)c1 ?
Tau fibril FP: inconclusive; KDM4E inh: inconclusive; FBPA coupling cs: -4; Tau fluor cs: 20µM*[quencher]; Tau ThT inhib: 18µM*

How did Cc1c(C=N)c(O)n(C)c(=O)c1C#N do in these assays?
Tau fibril FP: 9%; KDM4E inh: inconclusive; FBPA coupling cs: -1; Tau fluor cs: -40%

Results for CCOC(=O)C1(C)/C(=N/Nc2ccc(Cl)cc2)C(=O)C(=O)N1c1ccccc1 (stereo unspecified) ?
Tau fibril FP: inconclusive; KDM4E inh: -9%; FBPA coupling cs: -6; Tau fluor cs: -27%; Tau ThT inhib: 14µM*

What do the screens show for `CC(C)C[C@H](NC(=O)c1[nH]cnc1C(=O)Nc1ccc(CNC(=O)OC(C)(C)C)cc1)C(=O)OCc1ccccc1`?
Tau fibril FP: 10µM*; KDM4E inh: 32µM*; FBPA coupling cs: -9; Tau fluor cs: inconclusive; Tau ThT inhib: 12%

How did CCC(=O)Nc1c(OC(=O)CC)ccc2c(C)cc(=O)oc12 do in these assays?
Tau fibril FP: inconclusive; KDM4E inh: 4µM*; FBPA coupling cs: 3; Tau fluor cs: -6%; Tau ThT inhib: -14%

What do the screens show for `Oc1cccc(/C=N/NC(=S)Nc2cccnc2)c1O`?
Tau fibril FP: 9%; KDM4E inh: 22µM*; FBPA coupling cs: -11; Tau fluor cs: 5%; Tau ThT inhib: 4%

Results for O=C(N/N=C/c1cc([N+](=O)[O-])ccc1O)C1CC1 ?
Tau fibril FP: 1%; KDM4E inh: 28µM*; FBPA coupling cs: -1; Tau fluor cs: -8%; Tau ThT inhib: -17%

What do the screens show for `OCCN1CCN(C(c2cccs2)c2ccc3cccnc3c2O)CC1` (stereo unspecified)?
Tau fibril FP: inconclusive; KDM4E inh: 8.9µM*; FBPA coupling cs: -12; Tau fluor cs: -16%; Tau ThT inhib: inconclusive

What do the screens show for `CC1=NN(c2cccc(C(=O)O)c2)C(=O)/C1=C\C=C\c1ccco1`?
Tau fibril FP: inconclusive; KDM4E inh: 9%; FBPA coupling cs: -5; Tau fluor cs: inconclusive; Tau ThT inhib: 14µM*

How did O=C(/C=C\c1ccc2c(c1)OCO2)c1ccc(F)cc1 do in these assays?
Tau fibril FP: 6%[11.6 µM]; FBPA coupling cs: 3; Tau fluor cs: inconclusive; Tau ThT inhib: inconclusive

Results for O=C1NNC(c2ccccc2)=N/C1=C\c1ccco1 ?
Tau fibril FP: inconclusive; KDM4E inh: -14%; FBPA coupling cs: -3; Tau fluor cs: inconclusive; Tau ThT inhib: 18µM*

What do the screens show for `COc1ccc(C(=O)Nc2cccc(-c3cn4ccsc4n3)c2)cc1OC`?
Tau fibril FP: inconclusive; Tau fluor cs: -23%; Tau ThT inhib: -4%

What do the screens show for `CCC1CN(C(=O)N2CCC(C(=O)NCc3ccc(N(C)C)cc3)CC2)c2ccccc2O1` (stereo unspecified)?
Tau fibril FP: 9%; Tau fluor cs: -18%; Tau ThT inhib: -16%

How did CCOC(=O)c1ccc(NC(=O)c2c(NCc3cc(OC)c(OC)cc3OC)sc3c2CCCC3)cc1 do in these assays?
Tau fibril FP: -4%; Tau fluor cs: inconclusive; Tau ThT inhib: inconclusive

Results for CC1=NN(c2nc(-c3ccc(C)cc3)cs2)C(=O)C1N=Nc1ccc2ccccc2c1 (stereo unspecified) ?
Tau fibril FP: -9%; KDM4E inh: 3%; FBPA coupling cs: 4; Tau fluor cs: -23%; Tau ThT inhib: 1.4µM*

What do the screens show for `CCC(C)N1C(=O)/C(=C/c2c(NCCCOC(C)C)nc3c(C)cccn3c2=O)SC1=S` (stereo unspecified)?
Tau fibril FP: 25µM*; KDM4E inh: inconclusive; FBPA coupling cs: -7; Tau fluor cs: 1%; Tau ThT inhib: inconclusive

What do the screens show for `COc1ccc(C)cc1N=Nc1ccc(O)c2ncccc12`?
Tau fibril FP: 3%; KDM4E inh: 25µM*; FBPA coupling cs: 0; Tau fluor cs: inconclusive; Tau ThT inhib: inconclusive

Results for N#CC(=C=[N-])C1=C(C#N)C(c2ccccc2F)C([n+]2ccccc2)C(O)(C2CC2)N1 (stereo unspecified) ?
Tau fibril FP: -1%; KDM4E inh: inconclusive; FBPA coupling cs: -7; Tau fluor cs: -25%; Tau ThT inhib: inconclusive

How did O=C(O)c1ccc(N/N=C/c2ccc3nccnc3c2)cc1 do in these assays?
Tau fibril FP: -4%; KDM4E inh: -4%; FBPA coupling cs: -1; Tau fluor cs: -19%; Tau ThT inhib: 3.5µM*

Results for COc1cc2cccc(OC)c(=O)c2c(O)c1OC ?
Tau fibril FP: 7%; KDM4E inh: -3%; FBPA coupling cs: -1; Tau fluor cs: -3%; Tau ThT inhib: inconclusive

Results for c1ccc(-c2nc(-c3ccccn3)nc(-c3ccccn3)n2)nc1 ?
Tau fibril FP: -1%; KDM4E inh: inconclusive; FBPA coupling cs: 0; Tau fluor cs: 13%; Tau ThT inhib: 5%

How did O=C(O)c1ccc(N/N=C/c2cn(Cc3ccccc3F)c3ccccc23)cc1 do in these assays?
Tau fibril FP: 0%; KDM4E inh: inconclusive; FBPA coupling cs: 15; Tau fluor cs: inconclusive; Tau ThT inhib: 14µM*

How did C(=N\Nc1nc2ccccc2s1)/c1cccs1 do in these assays?
Tau fibril FP: inconclusive; KDM4E inh: -7%; FBPA coupling cs: -1; Tau fluor cs: 14µM*[quencher]; Tau ThT inhib: 14µM*

What do the screens show for `COc1cc2c(cc1OC)-c1n[nH]c(=S)n1C(C)(C)C2`?
Tau fibril FP: -3%; KDM4E inh: inconclusive; FBPA coupling cs: 2; Tau fluor cs: 5%; Tau ThT inhib: 1%

What do the screens show for `N#CC1=C(N)OC2=C(CC/C2=C\c2ccccc2Cl)C1c1ccccc1Cl` (stereo unspecified)?
Tau fibril FP: 2%; KDM4E inh: inconclusive; FBPA coupling cs: 1; Tau fluor cs: -13%; Tau ThT inhib: inconclusive

Results for COC1=C(N)C(=O)c2nc(-c3nc(C(=O)O)c(C)c(-c4ccc(OC)c(OC)c4O)c3N)ccc2C1=O ?
Tau fibril FP: inconclusive; KDM4E inh: 331%; FBPA coupling cs: -64*; Tau fluor cs: inconclusive; Tau ThT inhib: 16µM*

How did CCc1ccc(-c2cn3c(n2)sc2cc(C(=O)NCCc4ccc(OC)cc4OC)ccc23)cc1 do in these assays?
Tau fibril FP: -2%; Tau fluor cs: -11%; Tau ThT inhib: -12%

What do the screens show for `CCOC(=O)N/N=C1/C[C@@H](O)[C@@H](O)[C@@H]2[C@H]3C(=O)N(c4ccc(F)cc4F)C(=O)[C@@H]3CC[C@H]12`?
Tau fibril FP: 1%[11.6 µM]; FBPA coupling cs: -1; Tau fluor cs: -1%[11.6 µM]; Tau ThT inhib: -1%[11.5 µM]

Results for COc1ccc(-n2ccnc(NCc3ccc(Cl)cc3)c2=O)cc1 ?
Tau fibril FP: -7%; Tau fluor cs: -25%; Tau ThT inhib: -17%

Results for CCN(CC)c1ccc2cc(C(=O)Nc3ccccn3)c(=O)oc2c1 ?
Tau fibril FP: 0%; KDM4E inh: 4.5µM*; FBPA coupling cs: 0; Tau fluor cs: 2%; Tau ThT inhib: inconclusive
